# A number with no mark means an inactive call.
# How the values were obtained:
# Assay in all cases: log2 ratio of Biotin-Ahx-Ub-VS probe labelling (fragment/DMSO); higher = less target engagement (more negative = stronger competition), active = hit call of the paper (q ≤ 0.05, log2 ratio ≤ -1)
# Details in all cases: compound concentration: 200 uM; treatment time: 3 h
# OTUD6B = molecular target: T1, OTUD6B (UniProt Q8N6M0)
# T1 sequence (whole entry): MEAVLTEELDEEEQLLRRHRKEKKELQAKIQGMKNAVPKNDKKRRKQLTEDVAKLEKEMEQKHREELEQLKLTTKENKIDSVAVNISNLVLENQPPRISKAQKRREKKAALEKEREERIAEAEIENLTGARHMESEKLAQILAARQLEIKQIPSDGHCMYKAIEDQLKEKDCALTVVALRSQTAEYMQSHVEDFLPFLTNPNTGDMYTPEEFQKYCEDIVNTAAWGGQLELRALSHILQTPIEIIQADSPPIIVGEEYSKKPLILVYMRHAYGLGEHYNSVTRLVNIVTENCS
# Method in brief: (§1)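 In triplicate, 495 µg of HEK293T lysate per sample was incubated with fragment at 200 µM or vehicle for 3 h. Biotin-Ahx-Ub-VS was then added to 0.5 µM final for 1 h, and labelled DUBs were captured with NeutrAvidin, digested with LysC and trypsin, and measured by diaPASEF LC-MS/MS. Data are average log2 fragment/vehicle ratios by unpaired t-test from global-median-normalised Spectronaut label-free quantities, restricted to proteins with ≥2 unique peptides.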
# OTUD7B = molecular target: T2, OTUD7B (UniProt Q6GQQ9)
# T2 sequence (whole entry): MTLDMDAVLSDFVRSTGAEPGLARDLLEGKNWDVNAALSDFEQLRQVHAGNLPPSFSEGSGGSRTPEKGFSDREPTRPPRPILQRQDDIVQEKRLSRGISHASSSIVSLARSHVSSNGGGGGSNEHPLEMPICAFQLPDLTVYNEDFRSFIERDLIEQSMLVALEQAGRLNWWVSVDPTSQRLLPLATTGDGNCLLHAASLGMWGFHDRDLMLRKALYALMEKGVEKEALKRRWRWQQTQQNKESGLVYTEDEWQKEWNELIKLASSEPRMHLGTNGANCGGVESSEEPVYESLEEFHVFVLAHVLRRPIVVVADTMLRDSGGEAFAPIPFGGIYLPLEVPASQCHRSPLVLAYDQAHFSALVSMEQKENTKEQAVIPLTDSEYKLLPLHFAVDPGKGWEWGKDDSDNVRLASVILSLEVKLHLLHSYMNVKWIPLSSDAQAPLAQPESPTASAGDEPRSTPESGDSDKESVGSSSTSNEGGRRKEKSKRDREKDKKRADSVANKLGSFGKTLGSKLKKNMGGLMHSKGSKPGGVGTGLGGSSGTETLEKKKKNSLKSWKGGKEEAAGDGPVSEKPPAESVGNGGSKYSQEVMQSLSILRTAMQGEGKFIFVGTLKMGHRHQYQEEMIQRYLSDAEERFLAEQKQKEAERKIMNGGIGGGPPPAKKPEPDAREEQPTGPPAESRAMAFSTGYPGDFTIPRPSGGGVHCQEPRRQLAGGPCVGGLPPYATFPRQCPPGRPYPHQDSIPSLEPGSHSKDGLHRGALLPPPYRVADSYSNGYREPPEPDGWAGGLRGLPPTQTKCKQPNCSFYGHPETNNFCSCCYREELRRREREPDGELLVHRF
# Method in brief: as §1
# PRPF8 = PRPF8 (UniProt Q6P2Q9)
# Method in brief: as §1
# PSMD7 = molecular target: T3, PSMD7 (UniProt P51665)
# T3 sequence (whole entry): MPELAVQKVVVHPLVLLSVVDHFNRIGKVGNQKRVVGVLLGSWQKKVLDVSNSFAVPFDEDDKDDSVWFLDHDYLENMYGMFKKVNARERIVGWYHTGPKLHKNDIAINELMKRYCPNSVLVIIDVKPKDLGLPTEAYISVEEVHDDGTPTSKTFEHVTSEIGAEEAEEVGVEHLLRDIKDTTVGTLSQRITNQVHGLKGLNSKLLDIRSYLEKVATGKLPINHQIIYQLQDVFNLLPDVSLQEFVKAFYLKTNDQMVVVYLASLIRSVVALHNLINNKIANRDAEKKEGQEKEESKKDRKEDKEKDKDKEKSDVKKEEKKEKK
# Method in brief: as §1
# UCHL1 = UCHL1 (UniProt P09936)
# Method in brief: as §1
# UCHL3 = molecular target: T4, UCHL3 (UniProt P15374)
# T4 sequence (whole entry): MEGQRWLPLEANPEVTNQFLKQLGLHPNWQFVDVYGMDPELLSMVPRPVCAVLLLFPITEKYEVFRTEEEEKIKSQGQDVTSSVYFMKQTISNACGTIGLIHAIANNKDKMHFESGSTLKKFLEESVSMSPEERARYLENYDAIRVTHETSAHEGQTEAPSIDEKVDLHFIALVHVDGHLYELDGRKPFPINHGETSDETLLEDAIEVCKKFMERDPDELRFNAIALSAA
# Method in brief: as §1
# UCHL5 = molecular target: T5, UCHL5 (UniProt Q9Y5K5)
# T5 sequence (whole entry): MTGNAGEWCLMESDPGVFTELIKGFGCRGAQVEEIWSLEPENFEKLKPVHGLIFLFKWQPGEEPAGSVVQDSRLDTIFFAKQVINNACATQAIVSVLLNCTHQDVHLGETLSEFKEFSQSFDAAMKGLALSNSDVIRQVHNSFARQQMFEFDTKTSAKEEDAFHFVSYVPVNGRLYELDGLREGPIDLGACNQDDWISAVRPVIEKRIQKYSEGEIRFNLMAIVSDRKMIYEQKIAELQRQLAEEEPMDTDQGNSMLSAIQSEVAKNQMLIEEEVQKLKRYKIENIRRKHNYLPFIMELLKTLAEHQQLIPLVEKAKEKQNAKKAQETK
# Method in brief: as §1
# USP10 = USP10 (UniProt Q14694)
# Method in brief: as §1
# USP15 = molecular target: T6, USP15 (UniProt Q9Y4E8)
# T6 sequence (whole entry): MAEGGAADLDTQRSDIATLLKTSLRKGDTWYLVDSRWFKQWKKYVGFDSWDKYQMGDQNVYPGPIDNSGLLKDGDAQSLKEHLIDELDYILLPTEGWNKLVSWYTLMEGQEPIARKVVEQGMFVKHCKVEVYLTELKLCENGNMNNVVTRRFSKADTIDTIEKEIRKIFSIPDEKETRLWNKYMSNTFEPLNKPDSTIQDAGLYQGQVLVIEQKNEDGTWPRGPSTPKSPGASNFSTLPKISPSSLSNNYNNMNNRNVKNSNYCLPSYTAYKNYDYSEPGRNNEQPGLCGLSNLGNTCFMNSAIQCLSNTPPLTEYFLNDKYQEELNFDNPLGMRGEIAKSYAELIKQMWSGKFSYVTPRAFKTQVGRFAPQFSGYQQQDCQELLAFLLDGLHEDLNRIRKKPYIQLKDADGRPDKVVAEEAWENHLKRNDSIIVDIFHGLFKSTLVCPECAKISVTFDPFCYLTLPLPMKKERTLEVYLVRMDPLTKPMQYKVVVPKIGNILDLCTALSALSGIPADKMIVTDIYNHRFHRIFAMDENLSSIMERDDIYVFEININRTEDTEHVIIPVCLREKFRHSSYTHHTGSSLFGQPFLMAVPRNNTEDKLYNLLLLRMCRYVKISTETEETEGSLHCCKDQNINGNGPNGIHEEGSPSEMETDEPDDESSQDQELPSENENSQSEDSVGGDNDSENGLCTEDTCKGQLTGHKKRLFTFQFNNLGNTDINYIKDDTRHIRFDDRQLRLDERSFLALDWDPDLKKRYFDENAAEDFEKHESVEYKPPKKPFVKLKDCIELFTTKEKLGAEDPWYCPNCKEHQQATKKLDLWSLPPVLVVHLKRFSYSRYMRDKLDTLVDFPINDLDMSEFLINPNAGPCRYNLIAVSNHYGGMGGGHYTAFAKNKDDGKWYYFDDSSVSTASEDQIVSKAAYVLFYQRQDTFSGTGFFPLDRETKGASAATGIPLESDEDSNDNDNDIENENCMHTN
# Method in brief: as §1
# USP16 = USP16 (UniProt Q9Y5T5)
# Method in brief: as §1
# Chain of UCHL1 (P09936 whole entry, looked up): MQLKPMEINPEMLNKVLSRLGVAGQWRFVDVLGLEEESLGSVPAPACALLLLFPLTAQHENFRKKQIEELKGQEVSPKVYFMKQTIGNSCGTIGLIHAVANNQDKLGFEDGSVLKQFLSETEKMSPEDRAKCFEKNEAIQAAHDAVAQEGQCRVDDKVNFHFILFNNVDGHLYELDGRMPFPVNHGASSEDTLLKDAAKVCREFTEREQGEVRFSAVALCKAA
# Chain of USP16 (Q9Y5T5 whole entry, looked up): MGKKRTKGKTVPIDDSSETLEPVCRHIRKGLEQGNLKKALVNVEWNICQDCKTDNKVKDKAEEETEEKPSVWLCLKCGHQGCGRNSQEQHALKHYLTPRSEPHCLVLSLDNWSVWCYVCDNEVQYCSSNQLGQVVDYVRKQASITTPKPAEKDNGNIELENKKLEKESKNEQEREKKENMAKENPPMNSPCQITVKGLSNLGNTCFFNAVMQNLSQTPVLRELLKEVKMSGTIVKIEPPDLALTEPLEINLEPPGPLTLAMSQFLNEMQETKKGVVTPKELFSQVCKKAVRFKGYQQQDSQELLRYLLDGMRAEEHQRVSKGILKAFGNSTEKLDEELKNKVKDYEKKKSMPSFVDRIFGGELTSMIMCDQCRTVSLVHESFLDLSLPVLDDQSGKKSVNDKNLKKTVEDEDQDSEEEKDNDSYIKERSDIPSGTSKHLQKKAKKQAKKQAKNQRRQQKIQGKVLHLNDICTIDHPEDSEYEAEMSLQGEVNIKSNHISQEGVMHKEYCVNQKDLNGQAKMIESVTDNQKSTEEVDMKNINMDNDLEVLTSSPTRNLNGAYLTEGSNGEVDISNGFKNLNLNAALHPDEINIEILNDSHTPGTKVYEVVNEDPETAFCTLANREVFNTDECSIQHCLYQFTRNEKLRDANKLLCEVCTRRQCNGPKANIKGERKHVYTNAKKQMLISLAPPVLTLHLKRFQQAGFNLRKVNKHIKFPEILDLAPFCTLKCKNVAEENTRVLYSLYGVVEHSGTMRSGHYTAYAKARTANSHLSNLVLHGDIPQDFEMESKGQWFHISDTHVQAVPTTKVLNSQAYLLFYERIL
# Chain of USP10 (Q14694 whole entry): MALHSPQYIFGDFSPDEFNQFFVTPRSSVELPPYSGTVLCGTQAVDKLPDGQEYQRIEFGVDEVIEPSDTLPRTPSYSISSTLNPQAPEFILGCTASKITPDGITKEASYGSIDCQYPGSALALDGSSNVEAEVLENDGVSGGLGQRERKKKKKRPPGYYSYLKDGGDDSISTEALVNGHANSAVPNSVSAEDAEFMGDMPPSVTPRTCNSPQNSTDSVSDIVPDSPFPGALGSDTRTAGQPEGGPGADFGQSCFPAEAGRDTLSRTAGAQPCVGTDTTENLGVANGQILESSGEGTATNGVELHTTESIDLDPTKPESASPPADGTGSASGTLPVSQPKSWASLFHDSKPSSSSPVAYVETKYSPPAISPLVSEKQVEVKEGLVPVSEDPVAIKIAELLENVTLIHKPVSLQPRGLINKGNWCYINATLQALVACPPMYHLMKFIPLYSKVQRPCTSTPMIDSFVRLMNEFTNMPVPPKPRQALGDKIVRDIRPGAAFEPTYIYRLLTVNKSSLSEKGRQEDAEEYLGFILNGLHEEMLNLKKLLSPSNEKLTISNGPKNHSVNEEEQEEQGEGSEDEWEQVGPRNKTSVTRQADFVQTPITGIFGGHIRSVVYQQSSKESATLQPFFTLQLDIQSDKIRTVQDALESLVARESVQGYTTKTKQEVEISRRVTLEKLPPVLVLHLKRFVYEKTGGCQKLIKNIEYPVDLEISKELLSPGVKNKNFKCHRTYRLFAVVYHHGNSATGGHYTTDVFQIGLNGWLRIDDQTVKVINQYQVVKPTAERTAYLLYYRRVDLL
smiles,measurement,setting,value
CC(NC(=O)CCl)c1cc2n(n1)CCCC2.Cl (stereo not given),log2 ratio of Biotin-Ahx-Ub-VS probe labelling,OTUD6B,-0.253
same,log2 ratio of Biotin-Ahx-Ub-VS probe labelling,OTUD7B,-1.77 (active)
same,log2 ratio of Biotin-Ahx-Ub-VS probe labelling,PRPF8,0.0583
same,log2 ratio of Biotin-Ahx-Ub-VS probe labelling,PSMD7,0.0299
same,log2 ratio of Biotin-Ahx-Ub-VS probe labelling,UCHL1,-2.03 (active)
same,log2 ratio of Biotin-Ahx-Ub-VS probe labelling,UCHL3,0.315
same,log2 ratio of Biotin-Ahx-Ub-VS probe labelling,UCHL5,-0.121
same,log2 ratio of Biotin-Ahx-Ub-VS probe labelling,USP10,-0.153
same,log2 ratio of Biotin-Ahx-Ub-VS probe labelling,USP15,0.0201
same,log2 ratio of Biotin-Ahx-Ub-VS probe labelling,USP16,-0.211

# Reference: the supplement of paper PMC11732987, “Enantioselective OTUD7B fragment discovery through chemoproteomics screening and high-throughput optimisation” (Communications Chemistry, 2025)
